Most compounds without a hit are left out; they make up all but 27% or so of the library.
CYP2C19 inhib: blockers of cytochrome P450 2C19 activity – biochemical, luminescence, ADME assay, primary screen; AID 778, 2007; actives 21% (n = 96,000); P33261; inhibition, % at 5 µM; CYP2C19 Supersomes, luciferin-H EGE luminescence, 30 min;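 active = CYP2C19 inhibition above a set limit at 5 µM in the primary screen, cut at about 50% in these data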;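 also: plate controls were negative control wells for no effect and 2.5 mM tranylcypromine positive control for full effect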
Target sequence (P33261 whole entry, looked up): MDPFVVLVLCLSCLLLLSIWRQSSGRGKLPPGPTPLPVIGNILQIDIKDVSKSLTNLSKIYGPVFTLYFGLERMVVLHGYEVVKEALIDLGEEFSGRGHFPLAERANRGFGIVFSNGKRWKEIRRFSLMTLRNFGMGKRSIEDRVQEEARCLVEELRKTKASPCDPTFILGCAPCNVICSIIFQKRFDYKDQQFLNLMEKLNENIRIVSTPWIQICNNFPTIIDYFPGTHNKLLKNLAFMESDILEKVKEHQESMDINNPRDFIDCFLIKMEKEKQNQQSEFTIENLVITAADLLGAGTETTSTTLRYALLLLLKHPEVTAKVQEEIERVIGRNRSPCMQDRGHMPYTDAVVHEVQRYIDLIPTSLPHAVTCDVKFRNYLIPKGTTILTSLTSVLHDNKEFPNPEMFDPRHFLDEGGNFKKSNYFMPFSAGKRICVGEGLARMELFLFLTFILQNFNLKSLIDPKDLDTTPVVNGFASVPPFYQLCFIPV
sEH inhibitor: soluble epoxide hydrolase inhibitors, primary screen, biochemical, human sEH. recombinant human sEH enzymatic activity assay. Bifunctional epoxide hydrolase 2 (Homo sapiens), P34913. actives 0.34% (n = 91,000). inhibition, % at 2 µM; in the data active = inhibition above about 80%
sEH activator: soluble epoxide hydrolase activators, primary screen, biochemical, human sEH; Bifunctional epoxide hydrolase 2 (Homo sapiens), P34913; actives 0.04% (n = 91,000); activation, % at 2 µM; purified human sEH enzymatic activity, activator screen; in the data active = activation above about 37%
CYP2C9 inhib: blockers of cytochrome P450 2C9 activity – biochemical, luminescence, ADME assay, primary screen; P11712; CYP2C9 Supersomes, luciferin-H conversion; inhibition, % at 5 µM; actives 20% (n = 96,000);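 active = blocking of liver enzyme CYP2C9 beyond about 50% at 5 µM, limit read from the data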
CYP2C9 activ: human CYP2C9 activators, primary screen, biochemical, luminescence; Cytochrome P450 2C9 (Homo sapiens), P11712; recombinant CYP2C9, luciferin-H conversion; active compounds read high; factor 1 = untreated enzyme, 0 = blocked; activation factor at 5 µM; actives 1.4% (n = 96,000);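 active = activation factor of 2 or more for CYP2C9 at a 5 µM dose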;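 also: 0 = sulfaphenazole-blocked wells and 1 = vehicle-only wells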
CYP2C19 activ: human CYP2C19 activators, primary screen, biochemical, luminescence; Cytochrome P450 2C19 (Homo sapiens), P33261; recombinant CYP2C19, luciferin-H EGE luminescence; active compounds read high; 0 = fully inhibited enzyme, 1 = untreated enzyme; activation factor at 5 µM; 96,000 tested, under 10 active; AID 1025, 2008;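 active = activation factor of at least 2 at 5 µM in the primary screen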;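 also: 0 = wells with 2.5 mM tranylcypromine and 1 = vehicle-only wells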
* hit, by the source's call; / = no result given.

SMILES	CYP2C19 inhib	sEH inhibitor	sEH activator	CYP2C9 inhib	CYP2C9 activ	CYP2C19 activ
CCc1c(C(=O)NC2CCCC2)csc1C	13	-14	18	2	1	0.9
CCN(CCCNC(=O)CN(C)S(=O)(=O)c1cccc2nsnc12)c1ccccc1	37	/	/	74*	0.3	0.6
Cc1ccc(C(=O)Nc2nccs2)cc1S(=O)(=O)N1CCCCC1	66*	/	/	68*	0.3	0.3
COc1ccc(-n2c3c(cc(C(=O)N4CCCCC4)c2=O)C(=O)CC(C)(C)C3)cc1	-5	-10	10	-15	1.1	1.1
Cc1cccc(Nc2ncc3c(n2)CC(c2ccco2)CC3=O)c1 (stereo not given)	4	-1	3	16	0.8	1
c1cncc(-c2nc(-c3ccc4c(c3)OCO4)cs2)c1	69*	6	-4	37	0.6	0.3
C=CCN(CC=C)c1cnn(-c2nc3ccccc3[nH]2)c(=O)c1Cl	56*	-7	6	54*	0.5	0.4
CCCCSc1nnc([C@@H](NC(=O)OC(C)(C)C)C(C)C)o1	50*	0	0	44	0.6	0.5
COC(=O)C(NC(C)=O)(Nc1nc2c(C)cc(C)cc2s1)C(F)(F)F (stereo not given)	92*	3	-3	99*	0	0.1
CC(=O)C1=C(O)C(=O)N(CCCCCC(=O)O)C1c1ccc(N(C)C)cc1 (stereo not given)	-2	-14	18	-10	1.1	1
Cc1c(C(=O)N2CCCCC2)sc(NC(=O)C(C)C)c1C#N	62*	0	0	68*	0.3	0.4
Cc1cc(C)cc(N(C(C)C(=O)NCCC2=CCCCC2)S(C)(=O)=O)c1 (stereo not given)	92*	1	2	14	0.9	0.1
NS(=O)(=O)c1ccc(CCNC(=O)[C@@H]2CCCN2S(=O)(=O)c2ccccc2F)cc1	-2	9	-9	61*	0.4	1
CCCCN(CCCC)S(=O)(=O)c1ccc(SCC(=O)OCC)c([N+](=O)[O-])c1	32	-21	18	67*	0.3	0.7
Cc1c(C(=O)N2CCOCC2)[nH]c2c1C(=O)CC(c1ccccc1Cl)C2 (stereo not given)	-8	-6	6	-24	1.2	1.1
COc1ccc(N(C)C(=O)c2cnc(N3CCN(c4ncccn4)CC3)c3ccccc23)cc1	79*	-1	1	69*	0.3	0.2
Cc1ccc(Nc2nc(C3CC3)cs2)cc1	20	/	/	26	0.7	0.8
CC(C)Cc1cc(C(=O)N2CCN(C(c3ccccc3)c3ccccc3)CC2)no1	21	9	-10	79*	0.2	0.8
CCOC(=O)c1cnc(SCC(=O)Nc2ccc(NC(=O)CC)c(OC)c2)nc1N	20	2	-2	50	0.5	0.8
O=C(Cc1ccccc1)NCCSCc1ccc(Cl)cc1	27	21	-21	63*	0.4	0.7
CC(CCc1ccco1)NC(=O)Cn1ncc2c1-c1ccccc1OC2 (stereo not given)	80*	-19	19	67*	0.3	0.2
O=C(N1CCOCC1)N1CCN(C(=O)N2CCOCC2)CC1	/	-8	10	/	/	/
CC(NC(=O)c1ccccc1Br)c1nnc(SCc2ccc([N+](=O)[O-])cc2)n1C (stereo not given)	-7	15	-13	-2	1	1.1
CC(C)CN1CCC(C(=O)NCC2CCCO2)CC1 (stereo not given)	/	10	-7	/	/	/
COC(=O)c1cc2c([nH]c3ccccc32)c(C)n1	62*	-16	16	-3	1	0.4
SMILES	CYP2C19 inhib	sEH inhibitor	sEH activator	CYP2C9 inhib	CYP2C9 activ	CYP2C19 activ
COc1ccc(NC(=O)c2ccccn2)cc1	26	4	-1	20	0.8	0.7
O=C(NCc1ccccc1)c1nc2c(nnn2Cc2cccc(Cl)c2)c(=O)[nH]1	/	-2	1	/	/	/
COC(=O)c1ccc(Cn2nc(C)c(Br)c2C)cc1	99*	5	-6	70*	0.3	0
COc1ccc(C(=O)Oc2c(CN3CCOCC3)cc(Cl)c3cccnc23)cc1	12	-5	3	34	0.7	0.9
CC(=O)N(CN1C(=O)c2ccccc2C1=O)c1ccccc1	59*	0	0	29	0.7	0.4
CCc1nn(C(C)C(=O)NC(C)CCc2ccco2)c(=O)c2cc3occc3n12 (stereo not given)	60*	/	/	77*	0.2	0.4
CC1CCCCC1NC(=O)CN1CCC(O)(c2ccc(F)cc2)CC1 (stereo not given)	6	-7	5	8	0.9	0.9
S=C(NN=C1C2CC3CC(C2)CC1C3)Nc1ccccc1	7	6	-7	3	1	0.9
Cc1cc(Nc2ccccc2)n(-c2ccc(Br)cc2)n1	90*	0	-4	97*	0	0.1
C=CCn1c(N)cc(=O)nc1SCC(=O)Nc1ccc2ccccc2c1	/	-2	7	/	/	/
CC(=O)Nc1ccc(N2C(C(C)=O)=NN(c3ccccc3)C2c2cccs2)cc1 (stereo not given)	47	-4	5	44	0.6	0.5
O=C(CN1CCN(CCO)CC1)Nc1ccccc1	/	1	0	/	/	/
Cc1cc(Cl)ccc1NC(=S)NCCC(c1ccccc1)c1ccccc1	88*	63	-63	85*	0.2	0.1
O=S(=O)(c1ccc(Cl)s1)N1CCCc2cccc(O)c21	72*	10	-9	15	0.9	0.3
CCC(=O)Nc1cc(-c2nn(C)c(=O)c3ccccc23)ccc1N1CCCCC1	37	-4	2	81*	0.2	0.6
Cc1ccc(-c2csc3ncn(-n4c(C)ccc4C)c(=O)c23)o1	87*	-6	5	47	0.5	0.1
CCOC(=O)c1c(C)nc2sccn12	12	/	/	-15	1.1	0.9
Cc1nc2c(-c3ccccc3)c(C)nn2c(C)c1CCC(=O)O	27	0	0	24	0.8	0.7
CC1CCN(S(=O)(=O)c2ccc(C(=O)Nc3sccc3C(N)=O)cc2)CC1	52*	-8	7	59*	0.4	0.5
Cc1ccc(C(=O)Nc2ccc3cn[nH]c3c2)cc1S(=O)(=O)N1CCCCC1	-8	39	-39	92*	0.1	1.1

Screening results from PubChem.
